Reference: PubChem BioAssay (Tox21)
Several values for one entry are separate records, joined by “and”; a condition that tells them apart may be missing. Identical values can stand only once. Records with an inconclusive call do not appear. Some compounds were tested as several samples or in several runs, with calls that do not always agree. Activity calls are given as the source filed them. Unless noted, the call rests on the fitted dose curve; in most records, active means well fitted curve in the direction sought with a large enough effect in the repeat runs; inconclusive means weak or mixed curves; inactive means no such curve, though single readings can be large; an effect the other way counts as inactive or inconclusive.

Experiments:
[1] = qHTS assay to identify small molecule agonists of the androgen receptor (AR) signaling pathway in the presence of an antagonist - cell viability counter screen (AID 1259379);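 further: MDA-kb2 human breast cancer cells carrying an MMTV luciferase reporter; series mostly up to about 92 µM; nearly all actives have a fitted effect of over 25% in size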
Method in brief: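 Counter screen for cell viability run in parallel with the AR agonist-mode luciferase assay. MDA-kb2 cells were co-treated with nilutamide (3.0uM final) and compounds, then incubated 16 hr at 37C, and CellTiter-Fluor fluorescence was measured.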

[2] = qHTS assay to identify small molecule agonists of the estrogen receptor beta (ER-beta) signaling pathway - cell viability counter screen (AID 1259380); further: nearly all actives have a fitted effect of over 30% in size; further: potency means the concentration at half of the fitted maximal effect
Method in brief: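 In this qHTS counter screen, HEK293T cells carrying an ER-beta/UAS beta-lactamase reporter, grown in 2% charcoal-stripped FBS, received compound for 16 hr; ATP-based CellTiter-Glo luminescence was then read after 30 min at room temperature.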

[3] = qHTS assay to identify small molecule antagonists of the estrogen receptor beta (ER-beta) signaling pathway - cell viability counter screen (AID 1259382); further: nearly all actives have a fitted effect of over 55% in size; further: potency means the concentration at half of the fitted maximal effect
Method in brief: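 HEK293T ER-beta-UAS-bla, 2% charcoal-stripped FBS; compounds + 1nM E2 16 hr 37C; CellTiter-Glo luminescence, 30 min RT.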

[4] = biological target: Estrogen receptor (Homo sapiens) (UniProt P03372); assay: qHTS assay to identify small molecule agonists of the estrogen receptor alpha (ER-alpha) signaling pathway in the presence of an antagonist (AID 1259383; calls by dose curve; further: top concentration of the series differs between compounds; nearly all actives have a fitted effect of over 15% in size)
Method in brief: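 ER-alpha agonism measured under antagonist challenge: 10.0nM ICI-182,780 (final) plus compound, 15 concentrations, 22hr, VM7Luc4E2 ERE-luciferase cells. Read by luminescence.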

[5] = qHTS assay to identify small molecule agonists or antagonists of the thyroid stimulating hormone receptor (TSHR) signaling pathway - wild type cell line counter screen (AID 1259384; calls by dose curve)
Method in brief: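 Counter screen in untransfected Hek293: compounds (15-point titration, triplicate) plus phosphodiesterase inhibitor Ro20-1724 added after 18 h plating; 30 min RT. Intracellular cAMP via competitive d2/cryptate immunoassay, 1 h incubation.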

[6] = biological target: Thyrotropin receptor (Homo sapiens) (UniProt P16473); assay: qHTS assay to identify small molecule antagonists of the thyroid stimulating hormone receptor (TSHR) signaling pathway (AID 1259385; calls by dose curve; further: nearly all actives have a fitted effect of over 20% in size)
Method in brief: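 Antagonist mode: compound-treated TSHR-expressing HEK293 cells were stimulated with 1.5 ng/mL TSH (final) in presence of Ro20-1724 for 30 min at RT. HTRF cAMP detection after 1 h; each compound tested at 15 concentrations, triplicate.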

[7] = qHTS assay to identify small molecule agonists of the estrogen receptor alpha (ER-alpha) signaling pathway in the presence of an antagonist - cell viability counter screen (AID 1259386);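 further: series mostly up to about 92 µM; cells exposed to compounds for 22 h at 37 °C before the viability read; nearly all actives have a fitted effect of over 30% in size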
Method in brief: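 Steps: 5-day stripped-FBS culture; seed and incubate 24hr; add ICI-182,780 (10.0nM final); pin 15-point compound titration; incubate 22hr at 37C; add CellTiter-Fluor at 21hr; read fluorescence.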

[8] = biological target: Progesterone receptor (Homo sapiens) (UniProt P06401); assay: qHTS assay to identify small molecule agonists of the progesterone receptor (PR) signaling pathway (AID 1346784; calls by dose curve; further: nearly all actives have a fitted effect of over 30% in size)
Method in brief: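 PR-UAS-bla HEK 293T cells (beta-lactamase reporter under UAS) in 2% charcoal-stripped FBS, dosed with 23 nL compound after 6 hr, incubated 16hr at 37C. LiveBLAzer B/G FRET substrate added, fluorescence read after 2 hours.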

[9] = qHTS assay to identify small molecule antagonists of the progesterone receptor (PR) signaling pathway - cell viability counter screen (AID 1346798); further: series mostly up to about 92 µM; nearly all actives have a fitted effect of over 50% in size
Method in brief: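 PR-UAS-bla HEK293T cells, 3,000/well in 2% charcoal-stripped FBS medium, dosed with compounds plus R5020 agonist and incubated 16 h at 37C. Viability then measured in the same wells by CellTiter-Glo luminescence after 30 min at RT.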

[10] = qHTS assay to identify small molecule agonists of the progesterone receptor (PR) signaling pathway - cell viability counter screen (AID 1346799; calls by dose curve; further: nearly all actives have a fitted effect of over 45% in size; further: potency means the concentration at half of the fitted maximal effect)
Method in brief: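 Counter screen in the PR-UAS-bla HEK293T wells (2% charcoal-stripped FBS, 16 h compound exposure at 37 C) after the bla read. CellTiter-Glo added, 30 min at room temperature, luminescence read as cell viability.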

[11] = qHTS assay to identify small molecule antagonists of the TGF-beta/Smad signaling pathway - cell viability counter screen (AID 1346824); further: nearly all actives have a fitted effect of over 50% in size
Method in brief: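 Cytotoxicity counter-screen run in the same wells as the beta-lactamase Smad reporter read: CellTiter-Glo luminescence after 30 min at room temperature. HEK 293T SBE-bla cells had 5 hr compound exposure at 37 C with TGF-beta1 (0.25 ng/mL stock).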

[12] = qHTS assay to identify small molecule agonists of the TGF-beta/Smad signaling pathway - cell viability counter screen (AID 1346829); further: top concentration of the series differs between compounds; nearly all actives have a fitted effect of over 45% in size
Method in brief: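 Tox21 qHTS format: SBE-bla HEK 293T cells treated with DMSO-dissolved compounds for 5 hr; CellTiter-Glo luminescence after 30 min at room temperature.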

[13] = qHTS assay to identify small molecule agonists of the TGF-beta/Smad signaling pathway (AID 1346859; active means well fitted activation curve with a large enough effect in the signal ratio in the repeat runs, not every such curve was filed as active; the % refers to the signal ratio; further: series mostly up to about 77 µM)
Method in brief: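 SBE-bla HEK293T cells plated overnight, then compound exposure for 5 h at 37 C. Beta-lactamase reporter read with LiveBLAzer B/G FRET substrate after 2 h at room temperature, fluorescence at 405 nm excitation, 460/530 nm emission.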

[14] = biological target: Thyrotropin-releasing hormone receptor (Homo sapiens) (UniProt P34981); assay: qHTS assay to identify small molecule antagonists of the thyrotropin-releasing hormone receptor (TRHR) signaling pathway (AID 1346877; active means well fitted inhibition curve with a large enough effect in the repeat runs, not every such curve was filed as active; further: series mostly up to about 51 µM)
Method in brief: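 Human TRHR in HEK293 cells; inhibition of the intracellular calcium rise triggered by 1 nM TRH was followed by fluorescence over 3 min. Compounds were run at 15 concentrations, three replicates each.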

[15] = biological target: Thyrotropin-releasing hormone receptor (Homo sapiens) (UniProt P34981); assay: qHTS assay to identify small molecule agonists of the thyrotropin-releasing hormone receptor (TRHR) signaling pathway (AID 1346891; calls by dose curve; further: series mostly up to about 58 µM)
Method in brief: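 HEK293 cells expressing TRHR plated 18 h at 37 C/5% CO2, calcium dye-loaded 2 h at 37 C, then compound added (agonist mode); kinetic calcium fluorescence read 3 min at 1 s intervals; 15 concentrations in triplicate.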

[16] = Human pregnane X receptor (PXR) small molecule agonists, qHTS cell viability counter screen (AID 1346977); further: nearly all actives have a fitted effect of over 50% in size; further: potency means the concentration at half of the fitted maximal effect
Method in brief: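 PXR-Luc HepG2 cells (2,000/well, 5% charcoal-stripped FBS) preincubated 5 hr, then exposed to compounds 24 hr at 37 C. Viability read in the same wells by CellTiter-Fluor fluorescence, reagent added at 23 hr, 1 hr incubation.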

[17] = Caspase-3/7 induction in HepG2 cells by small molecules, qHTS assay (AID 1346978); further: nearly all actives have a fitted effect of over 15% in size
Method in brief: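 Caspase-3/7 induction was measured by Caspase-Glo 3/7 luminescence (30 min, room temperature) after a 17 hr compound exposure of wild-type HepG2 cells seeded at 2,000 per well and pre-incubated 5 hr.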

[18] = Caspase-3/7 induction in CHO-K1 cells by small molecules, qHTS cell viability counter screen (AID 1346979); further: nearly all actives have a fitted effect of over 35% in size; further: potency means the concentration at half of the fitted maximal effect
Method in brief: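 Wild-type CHO-K1 cells (1,500/well) treated with compound after 5 h plating; after 16 h at 37C, viability read as CellTiter-Fluor fluorescence following 1 h reagent incubation, in the same wells as the caspase read.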

[19] = biological target: Progesterone receptor (Homo sapiens) (UniProt P06401); assay: qHTS assay to identify small molecule antagonists of the progesterone receptor (PR) signaling pathway (AID 1346795; active means well fitted inhibition curve with a large enough effect in the signal ratio in the repeat runs, not every such curve was filed as active; the % refers to the signal ratio; further: potency means the concentration at half of the fitted maximal effect)
Method in brief: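 PR-UAS-bla HEK293T cells with beta-lactamase reporter under UAS control, in 2% charcoal-stripped FBS, treated with compounds plus 1 nM promegestone (R5020, final) for 16 hr at 37C. Read-out: FRET beta-lactamase substrate fluorescence after 2 hr at room temperature.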

[20] = biological target: Androgen receptor (Homo sapiens) (UniProt P10275); assay: qHTS assay to identify small molecule agonists of the androgen receptor (AR) signaling pathway in the presence of an antagonist (AID 1259381; calls by dose curve; further: nearly all actives have a fitted effect of over 15% in size)
Method in brief: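 AR antagonist background: nilutamide 3.0uM final. Cell line: MDA-kb2, MMTV-driven luciferase, responsive to both AR and GR. Exposure 16hr, 37C, no CO2; ONE-Glo luminescence.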

Measured: Potency

Estrogen receptor (Homo sapiens), sequence (P03372 whole entry, looked up): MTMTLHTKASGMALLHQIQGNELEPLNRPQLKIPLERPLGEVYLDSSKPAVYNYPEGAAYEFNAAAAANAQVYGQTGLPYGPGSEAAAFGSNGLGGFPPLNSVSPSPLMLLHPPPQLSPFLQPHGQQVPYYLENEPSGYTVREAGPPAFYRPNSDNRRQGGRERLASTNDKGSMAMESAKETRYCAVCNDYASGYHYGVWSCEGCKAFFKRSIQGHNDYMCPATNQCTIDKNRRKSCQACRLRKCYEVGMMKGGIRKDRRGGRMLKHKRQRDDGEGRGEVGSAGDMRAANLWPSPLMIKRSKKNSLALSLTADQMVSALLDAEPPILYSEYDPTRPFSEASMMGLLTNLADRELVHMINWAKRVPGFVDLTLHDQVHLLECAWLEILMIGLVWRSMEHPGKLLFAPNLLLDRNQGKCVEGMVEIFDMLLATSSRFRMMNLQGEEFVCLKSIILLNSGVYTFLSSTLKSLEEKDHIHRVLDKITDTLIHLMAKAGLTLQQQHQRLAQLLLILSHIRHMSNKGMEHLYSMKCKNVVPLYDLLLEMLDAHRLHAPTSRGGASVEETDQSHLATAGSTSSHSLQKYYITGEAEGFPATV
Thyrotropin receptor (Homo sapiens), sequence (P16473 whole entry, looked up): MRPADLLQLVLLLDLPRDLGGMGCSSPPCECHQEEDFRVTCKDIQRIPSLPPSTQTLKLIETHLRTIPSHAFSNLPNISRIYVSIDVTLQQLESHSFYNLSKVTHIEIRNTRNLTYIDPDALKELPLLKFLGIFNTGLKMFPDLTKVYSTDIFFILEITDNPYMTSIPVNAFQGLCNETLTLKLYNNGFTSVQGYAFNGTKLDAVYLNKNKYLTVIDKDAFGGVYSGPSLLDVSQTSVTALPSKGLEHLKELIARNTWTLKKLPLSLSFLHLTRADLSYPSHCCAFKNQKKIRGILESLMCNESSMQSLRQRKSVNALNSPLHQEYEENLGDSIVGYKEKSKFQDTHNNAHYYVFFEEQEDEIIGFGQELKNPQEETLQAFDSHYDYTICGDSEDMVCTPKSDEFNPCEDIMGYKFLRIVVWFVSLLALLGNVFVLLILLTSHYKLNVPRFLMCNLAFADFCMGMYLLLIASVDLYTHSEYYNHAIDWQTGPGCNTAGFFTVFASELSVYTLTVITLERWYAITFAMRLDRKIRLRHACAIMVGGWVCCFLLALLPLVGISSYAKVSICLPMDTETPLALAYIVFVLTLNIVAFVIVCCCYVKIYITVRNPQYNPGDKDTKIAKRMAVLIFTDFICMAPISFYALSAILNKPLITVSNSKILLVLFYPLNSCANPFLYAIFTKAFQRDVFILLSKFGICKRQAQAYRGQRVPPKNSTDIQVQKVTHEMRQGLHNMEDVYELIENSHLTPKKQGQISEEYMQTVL
Progesterone receptor (Homo sapiens), sequence (P06401 whole entry, looked up): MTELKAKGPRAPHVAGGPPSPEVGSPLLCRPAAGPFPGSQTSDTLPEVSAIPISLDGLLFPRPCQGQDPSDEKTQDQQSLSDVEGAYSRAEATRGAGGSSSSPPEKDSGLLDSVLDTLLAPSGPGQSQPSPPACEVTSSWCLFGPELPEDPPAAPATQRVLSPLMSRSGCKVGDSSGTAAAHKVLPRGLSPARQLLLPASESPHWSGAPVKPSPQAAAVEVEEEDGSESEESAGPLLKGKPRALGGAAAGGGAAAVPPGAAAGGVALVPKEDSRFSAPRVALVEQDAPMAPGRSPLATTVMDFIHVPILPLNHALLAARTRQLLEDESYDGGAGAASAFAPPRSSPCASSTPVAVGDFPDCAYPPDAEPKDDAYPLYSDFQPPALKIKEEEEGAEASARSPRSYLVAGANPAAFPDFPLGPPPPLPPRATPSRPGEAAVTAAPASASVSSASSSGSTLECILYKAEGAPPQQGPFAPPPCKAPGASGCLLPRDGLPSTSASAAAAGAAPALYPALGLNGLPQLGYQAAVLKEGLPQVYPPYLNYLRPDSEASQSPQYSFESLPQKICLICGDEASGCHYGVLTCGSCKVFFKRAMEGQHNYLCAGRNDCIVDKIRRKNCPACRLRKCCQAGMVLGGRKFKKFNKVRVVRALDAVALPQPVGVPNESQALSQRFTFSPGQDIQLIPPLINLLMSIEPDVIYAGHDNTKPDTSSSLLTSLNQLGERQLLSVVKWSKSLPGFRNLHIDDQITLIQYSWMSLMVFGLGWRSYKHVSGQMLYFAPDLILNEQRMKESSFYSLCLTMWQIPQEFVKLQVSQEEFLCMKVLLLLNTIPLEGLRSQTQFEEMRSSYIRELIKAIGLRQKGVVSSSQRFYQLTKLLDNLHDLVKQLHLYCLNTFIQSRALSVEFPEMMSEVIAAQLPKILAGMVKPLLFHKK
Thyrotropin-releasing hormone receptor (Homo sapiens), sequence (P34981 whole entry, looked up): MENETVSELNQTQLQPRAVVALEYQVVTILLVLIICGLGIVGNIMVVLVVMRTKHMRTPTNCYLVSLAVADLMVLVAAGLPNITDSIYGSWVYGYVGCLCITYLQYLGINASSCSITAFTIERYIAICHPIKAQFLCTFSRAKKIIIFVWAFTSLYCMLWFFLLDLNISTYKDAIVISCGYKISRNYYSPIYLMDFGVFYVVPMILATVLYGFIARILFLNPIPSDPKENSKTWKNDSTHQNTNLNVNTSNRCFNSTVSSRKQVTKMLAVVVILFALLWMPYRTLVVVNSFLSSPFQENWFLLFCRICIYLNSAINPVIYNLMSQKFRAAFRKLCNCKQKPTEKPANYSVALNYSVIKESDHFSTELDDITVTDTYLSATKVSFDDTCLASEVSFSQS
Androgen receptor (Homo sapiens), sequence (P10275 whole entry, looked up): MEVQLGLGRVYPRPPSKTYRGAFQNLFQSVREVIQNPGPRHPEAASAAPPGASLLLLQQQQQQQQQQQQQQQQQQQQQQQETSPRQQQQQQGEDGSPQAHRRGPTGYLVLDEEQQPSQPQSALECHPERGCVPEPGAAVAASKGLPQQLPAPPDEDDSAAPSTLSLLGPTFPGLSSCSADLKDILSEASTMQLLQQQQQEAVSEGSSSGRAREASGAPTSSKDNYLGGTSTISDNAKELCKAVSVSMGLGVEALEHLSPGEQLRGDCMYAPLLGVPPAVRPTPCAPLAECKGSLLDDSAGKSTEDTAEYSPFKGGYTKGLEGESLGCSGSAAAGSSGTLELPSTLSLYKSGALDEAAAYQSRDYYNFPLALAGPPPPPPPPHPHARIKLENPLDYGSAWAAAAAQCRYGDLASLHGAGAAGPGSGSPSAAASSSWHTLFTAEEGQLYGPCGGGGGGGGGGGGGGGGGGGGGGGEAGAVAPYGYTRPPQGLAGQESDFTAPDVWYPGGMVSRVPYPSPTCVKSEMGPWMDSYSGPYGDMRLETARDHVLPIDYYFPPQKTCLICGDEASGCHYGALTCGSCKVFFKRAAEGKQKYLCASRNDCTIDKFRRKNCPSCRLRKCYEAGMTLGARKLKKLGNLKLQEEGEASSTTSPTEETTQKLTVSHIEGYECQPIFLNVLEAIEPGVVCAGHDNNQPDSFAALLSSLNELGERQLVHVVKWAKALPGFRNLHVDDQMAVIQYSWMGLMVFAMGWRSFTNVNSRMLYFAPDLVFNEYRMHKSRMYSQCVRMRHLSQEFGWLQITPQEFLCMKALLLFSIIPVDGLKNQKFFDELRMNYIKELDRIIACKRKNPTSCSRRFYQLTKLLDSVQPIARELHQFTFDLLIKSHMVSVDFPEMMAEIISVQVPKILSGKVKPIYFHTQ

CCOP(=S)(OCC)Oc1cnc2ccccc2n1
not listed: [19] | [20]
inactive: all other assays above

Clc1ccc(Cl)cc1
active: [18] 2.17 µM
2.17 µM (active) and inactive: [16]
not listed: [14] | [19] | [20]
inactive: all other assays above

Cc1ccc(N)cc1N
not listed: [5] | [14] | [20]
inactive: all other assays above

O=[N+]([O-])c1ccc([As](=O)(O)O)cc1
not listed: [19] | [20]
inactive: all other assays above

CCCN(CCC)N=O
not listed: [19] | [20]
inactive: all other assays above

COc1ccc2c3c1O[C@H]1[C@@H](O)C=C[C@H]4[C@@H](C2)N(C)CC[C@@]341
60.1 µM (active) and inactive: [18]
67.5 µM (active) and inactive: [16]
not listed: [14] | [15] | [19] | [20]
inactive: all other assays above

Clc1ccccc1Cl
not listed: [4] | [19] | [20]
inactive: all other assays above

CCCC1COC(Cn2cncn2)(c2ccc(Cl)cc2Cl)O1 (stereo unspecified)
active: [2] 61.1 µM | [19] 17.5 µM | [18] 62.3 µM and 68.6 µM
not listed: [1] | [9] | [10] | [11] | [16]
inactive: all other assays above

Oc1ccccc1Cl
not listed: [4] | [20]
inactive: all other assays above

Cc1cc(-c2cc(C)c(N)c(C)c2)cc(C)c1N
not listed: [2] | [6] | [14] | [15] | [19] | [20]
inactive: all other assays above

COC(=O)c1ccccc1N
not listed: [4] | [14] | [19] | [20]
inactive: all other assays above

CCC[N+](=O)[O-]
19 µM (active) and inactive: [10]
23.9 µM (active) and inactive: [3]
8.48 µM (active) and inactive: [2]
not listed: [4] | [8] | [9] | [14] | [15] | [19] | [20]
inactive: all other assays above

CCCCCCCCCCCC#N
not listed: [4] | [14] | [15] | [20]
inactive: all other assays above

CCCCCCCCCl
not listed: [5] | [6] | [14] | [19] | [20]
inactive: all other assays above

Clc1cccc(Cl)c1Cl
not listed: [4] | [20]
inactive: all other assays above
